# Bioassay records deposited in PubChem BioAssay by several laboratories.
# This is a sample that favours compounds with a hit; in the whole collection about 2.8% have one here.
# HIF-2a inh: HIF-2a inhibition; 786-0 RCC cells HIF-2a reporter, luciferase luminescence, overnight; inhibition, % at 18.8 µM; actives 0.72% (n = 360,000); AID 624352;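 active = inhibition of the luminescence signal of 40% or more relative to plate controls, in a single-dose primary screen at 18.75 µM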
# MITF TRPM1 inh: reduces MITF-dependent TRPM1 promoter luciferase signal | AID 488899 | SK-MEL-5 TRPM1 promoter luciferase, 24 h | inhibition, % at 12.5 µM | actives 0.83% (n = 330,000);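 active = mean inhibition across replicates of 60% or more, whatever share of single replicates reaches that level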
# KKLEB tox: reduces viability of KKLEB cystic fibrosis airway cells; actives 0.36% (n = 360,000); activity change (cytotoxicity), % at 5 µM; KKLEB CF airway cells viability, ATPlite luminescence, overnight; active compounds read low; cells stimulated with P. aeruginosa culture filtrate; AID 602141;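 active = corrected activity change at or below -50% at 5 µM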
# Shn3 inh set2: reduces Shn3 3'UTR luciferase signal in osteoblasts | inhibition, % at 12.5 µM | actives 0.52% (n = 360,000) | Clone20 osteoblast Shn3 3'UTR firefly luciferase, 24 h;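 active = mean inhibition of at least 75% with every replicate also reaching 75%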;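 note: 0% = median of neutral control wells and 100% = pilot-screen positive control compound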
# CF NFkB block: blocks PAF-induced NF-kB reporter in cystic fibrosis cells; KKLEB NF-kB-GFP reporter, GFP fluorescence overnight; inhibition, % at 5 µM; actives 0.86% (n = 360,000); AID 588850;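 active = at least 50% inhibition at 5 µM, scaled per plate between neutral and stimulator controls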;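 note: PAF is a Pseudomonas aeruginosa culture filtrate used as stimulus; plate controls were PAF-stimulated DMSO wells for no effect and unstimulated DMSO wells for full effect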
# Peg3 prom inh: Peg3 promoter activity inhibition; HeLa PEG-Prom luciferase reporter, luminescence, overnight; inhibition, % at 20 µM; actives 1.7% (n = 360,000);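 active = inhibition of at least 50% at 20 µM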
# An asterisk follows results filed as active; nt = no result given.
SMILES,HIF-2a inh,MITF TRPM1 inh,KKLEB tox,Shn3 inh set2,CF NFkB block,Peg3 prom inh
COc1ccc(C(=O)CCC(=O)Nc2cccnc2)cc1OC,12.0,-1.2,-13.3,10.7,-0.8,7.7
Cc1cc(F)cc(-c2cc(C(=O)NCc3ccccn3)[nH]n2)c1,-33.5,nt,18.5,-6.4,-9.9,-4.1
CCN(CC)S(=O)(=O)c1ccc(N2CCOCC2)c(NC(=O)c2nn(C)c(=O)c3ccccc23)c1,10.3,13.5,-4.5,26.7,6.1,32.4
CC(C)C(N)c1csc(NC(=O)Nc2cccc(C(F)(F)F)c2)n1 (stereo not given),-6.3,nt,-10.5,30.0,7.9,96.7*
O=C1NC(=S)S/C1=C\C=C\c1ccc([N+](=O)[O-])o1,82.3*,90.3*,-39.8,78.5,93.2*,104.3*
Oc1ccc(N=Nc2ccccc2C(F)(F)F)c2cccnc12,16.6,72.8*,-2.0,90.0*,-1.3,26.2
Oc1c(CN2CCN(c3ccccn3)CC2)cc(Cl)c2cccnc12,24.7,84.3*,0.7,81.1,11.4,50.3*
CCCCC1CCC(C(=O)N(CC(C)C)c2c(N)n(CCCC)c(=O)[nH]c2=O)CC1 (stereo not given),18.1,73.9*,-10.6,51.5,13.1,13.7
COc1ccc(N/N=C(\C#N)C(=N)N2CCCCC2)cc1,-222.4,-56.0,-7.5,-31.0,12.4,-212.3
O=C(CSc1nnc(-c2ccc(Cl)cc2Cl)n1C1CCCCC1)N1CCCC1,15.0,4.2,10.0,92.2*,2.7,8.7
COc1ccc(NC(=O)/C(Cl)=C(/Cl)S(=O)Cc2ccccc2Cl)cn1 (stereo not given),nt,97.6*,nt,nt,nt,nt
CCOC(=O)/C(=C/C=C1\Sc2cc(C)c(C)cc2N1CC)C(C)=O,11.0,11.0,4.3,50.6,-84.7,5.0
CCC(CO)Oc1cc(NC(=O)c2ccccc2Cl)c2ncn(C(C)C)c2c1 (stereo not given),13.3,nt,4.9,5.2,-10.3,15.5
COc1ccc(N2C3=C(CC4=C2CCCC4=O)C(=O)CCC3)cc1,19.5,-2.4,10.4,12.1,-8.9,0.7
CCN1C(=O)[C@H]2[C@@H](c3ccc(-c4ccc(OC)cc4)cc3)N3CCC[C@@]3(C(=O)OC)[C@H]2C1=O,-2.9,-18.5,8.2,89.8*,-6.5,-10.3
Cc1ccc(S(=O)(=O)N2C[C@H]3n4c(=O)ccc(=O)n4C[C@H](OC(=O)NCC4CCCCC4)[C@@]3(O)C2)cc1,11.4,nt,-7.2,-13.5,40.5,94.0*
CC(C)C[C@H]1CN([C@@H](CC(C)C)CN2CCCC2CN2C(=S)NC[C@@H]2Cc2ccc(O)cc2)C(=S)N1CC1CCCCCC1 (stereo not given in full),-11.7,-2.2,2.8,44.7,5.3,90.8*
CN1CCN(c2ccc(S(=O)(=O)N3CCCCC3)cc2NC(=O)/C=C/c2ccc(OC(F)F)cc2)CC1,10.5,-2.0,-10.1,-32.7,16.7,75.9*
Cc1ccc(C(C)NC(=O)c2cc3ccccc3oc2=O)cc1C (stereo not given),-26.5,-2.9,-6.1,11.7,-2.3,5.3
COc1cccc(C(=O)Oc2c(CN3CCOCC3)cc(Cl)c3cccnc23)c1,14.3,67.1*,4.9,76.2,10.2,33.0
COc1cc(/C=N/NC(=O)C2CCN(CC(O)COCc3ccccc3)CC2)ccc1O (stereo not given),5.8,-8.5,8.1,-12.0,-9.7,13.8
O=C(COC(=O)c1ccc[nH]c1=O)NC1CCCc2ccccc21 (stereo not given),15.7,-1.6,4.9,4.6,-4.6,4.2
Cn1cc(CN2CCC(C(=O)NC(c3ccc(-c4ccccc4)cc3)c3cnccn3)CC2)c2ccccc21 (stereo not given),-29.8,nt,-27.6,-29.4,37.6,107.2*
CC(CCCC(C)(C)O)CC1C2=C(CCCC2=O)OC2=C1C(=O)CCC2 (stereo not given),17.1,-5.7,16.8,7.2,-10.5,2.8
OC[C@@H]1CN(Cc2ccco2)C[C@H](n2cnc3c(NCc4ccncc4)ncnc32)O1,9.9,nt,2.2,-1.2,7.0,-1.1
SMILES,HIF-2a inh,MITF TRPM1 inh,KKLEB tox,Shn3 inh set2,CF NFkB block,Peg3 prom inh
CC1=C(C#N)C(C(F)(F)F)(C(F)(F)F)N=C(c2ccco2)N1,2.1,10.3,-1.9,88.9*,-17.4,17.6
COc1ccc(CC(=O)Nc2cccc(S(=O)(=O)N3CCCCCC3)c2)cc1OC,21.1,30.7,-10.3,89.8*,-1.5,18.5
O=c1oc2ccccc2cc1-c1cn2cccnc2n1,-80.3,-1.3,7.9,-10.0,-42.8,-173.4
Cc1ccc(C)c(N(CC(=O)NC(C)C)C(=O)CCC(=O)Nc2ccccn2)c1,16.2,1.7,11.5,7.8,-13.1,7.8
Cc1ccc(F)cc1-c1cc(C(=O)NCc2cc(C(F)(F)F)cc(C(F)(F)F)c2)[nH]n1,4.2,nt,1.7,-13.8,15.5,12.8
O=C(CSc1nnc(-c2ccncc2)o1)N1CCc2ccccc2C1,8.0,11.3,-6.2,4.4,5.5,-5.3
CN(C)CCCN(C(=O)c1ccc2c(c1)CCCC2)c1nc2cc3c(cc2s1)OCO3,2.6,-4.3,6.7,-3.4,14.5,57.4*
COc1c(Br)cc(Br)cc1/C=N/NC(=O)c1ccncc1,8.8,-0.6,7.0,17.8,-8.6,17.5
NC(CCc1ccccc1)c1csc(Nc2ccc(C(F)(F)F)cn2)n1 (stereo not given),14.8,nt,-12.1,-1.5,18.3,109.6*
CN1CCN(c2ccc(S(=O)(=O)N3CCCCC3)cc2NC(=O)/C=C/c2ccc(Cl)c([N+](=O)[O-])c2)CC1,6.1,10.1,-13.1,3.8,23.9,104.4*
COc1cccc(CC(=O)n2nc(N)c3cc4ccc(OC)cc4nc32)c1,-40.4,-30.9,-2.3,3.5,-36.1,39.7
CCOc1cc(CNCCCN2CCOCC2)cc(Br)c1OCc1ccccc1Cl,13.1,36.8,-54.9*,85.6*,35.0,110.8*
COC(=O)c1[nH]c2c(c1C)C(=O)CC(c1ccccc1)C2 (stereo not given),6.0,26.9,-28.7,0.8,42.5,14.7
CC(O)CNCCCOc1ccc(Cl)cc1C(C)(C)C (stereo not given),2.2,-10.0,-10.8,-12.4,10.3,80.9*
CC[n+]1c(/C=C2\Sc3ccccc3N2C)ccc2cccc(C)c21,78.9*,104.0*,-18.4,89.0*,-247.8,114.1*
C=CC[n+]1c(-c2ccc(OC)cc2)csc1NNC(=O)Nc1ccccc1,-80.0,6.1,2.1,21.7,9.0,1.1
